High-throughput results (PubChem BioAssay)
Pf Dd2 inh = inhibitors of Plasmodium falciparum Dd2 growth. P. falciparum Dd2 growth, SYBR Green, 72 h; hits give low values. activity change, % at 10 µM. actives 2.3% (n = 94,000). AID 1159554; in the data active = activity change below about -80%; inconclusive = no clear call, values can overlap the other calls
C diff growth = blocks growth of Clostridium difficile; Clostridium difficile clinical isolate growth, OD600, 24 h; hits give low values; AID 1259249; actives 0.25% (n = 86,000); growth activity, negative = inhibition, % at 16 µg/mL (by protocol);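 active = mean growth activity at or below -80% and every replicate also at or below -80%; inconclusive = mean at or below -80% but some replicate above -80%; inactive = mean growth activity above -80%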;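 also: 0% = DMSO wells and -100% = levofloxacin 16 µg/mL wells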
T cruzi growth-1 = inhibitors of T. cruzi proliferation; actives 5.9% (n = 77,000); inhibition, % at 8.34 µM; AID 624255; T. cruzi beta-gal in NIH3T3, GalScreen luminescence, 90 h;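 active = mean inhibition above about 93%, with at least 55% of replicates each passing it, limit read from the data, passing the limit was not always enough; inconclusive = only one of those two conditions holds; inactive = neither condition holds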
T cruzi growth-2 = inhibitors of T. cruzi proliferation | inhibition, % at 8.35 µM | actives 72% (n = 5,600) | AID 651739 | shares compounds with T cruzi growth-1 | T. cruzi beta-gal in NIH3T3, GalScreen luminescence, 90 h;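 active = mean replicate inhibition above about 95% and at least 55% of replicates individually reaching it, limit read from the data; inconclusive = only one of the two criteria is met; inactive = neither criterion is met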
T cruzi growth-3 = Trypanosoma cruzi proliferation inhibition | shares compounds with T cruzi growth-1 | T. cruzi beta-gal in NIH3T3, GalScreen luminescence, 90 h | inhibition, % at 2.09 µM | actives 21% (n = 5,600);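 active = mean inhibition above about 95%, with at least 55% of replicates also reaching it, limit read from the data; inconclusive = meets just one of the two conditions; inactive = meets neither condition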;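 also: plate controls were neutral control median for no effect and positive control median for full effect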
3T3 cytotox = kills mouse NIH/3T3 fibroblasts; shares compounds with T cruzi growth-1; AID 651742; NIH/3T3 viability, CellTiter-Glo ATP luminescence, 90 h; cytotoxicity (signal decrease), % at 8.35 µM; actives 14% (n = 5,600);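 active = mean signal decrease across replicates above about 35% based on untreated-well scatter, with enough replicates individually passing, limit read from the data; inconclusive = no rule stated though some were filed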;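 also: 0% = median of neutral control wells and 100% = median of positive control wells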
NIH3T3 tox 2 = kills mouse NIH/3T3 fibroblasts; shares compounds with T cruzi growth-1; NIH/3T3 viability, CellTiter-Glo ATP luminescence, 90 h; inhibition, % at 24.9 µM; actives 56% (n = 5,600); AID 651744;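 active = mean loss of cell viability signal at or above a set limit, and enough replicates individually reaching it; inconclusive = meets only the mean limit or only the replicate share; inactive = meets neither condition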;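 also: 0% = median of neutral control wells and 100% = median of positive control wells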
Starred values were filed as active, the others as inactive; ? = inconclusive; / = no result shown. Most compounds without a hit are left out; they make up all but 6.7% or so of the library.

SMILES	Pf Dd2 inh	C diff growth	T cruzi growth-1	T cruzi growth-2	T cruzi growth-3	3T3 cytotox	NIH3T3 tox 2
C[C@H]1CN([C@@H](C)CO)C(=O)c2cccc(NC(=O)CCCCCC(=O)Nc3ccccc3N)c2O[C@H]1CN(C)S(=O)(=O)c1ccc(Cl)cc1	-90*	-6	101*	106*	76	-2	5
C[C@@H]1CCCCO[C@H](CN(C)CC2CC2)[C@H](C)CN([C@H](C)CO)C(=O)c2cc(NC(=O)c3ccncc3)ccc2O1	-67	-3	17	/	/	/	/
C[C@@H]1CN([C@H](C)CO)S(=O)(=O)c2ccc(-c3cccc(C#N)c3)cc2O[C@@H]1CN(C)C(=O)Nc1cc(F)ccc1F	-32	12	/	/	/	/	/
CC(=O)N1[C@@H]2Cn3c(cccc3=O)[C@H]1[C@@H](C(=O)N1CCc3ccccc3C1)[C@@H]2CO	-4	3	-16	/	/	/	/
C[C@@H]1CN([C@H](C)CO)C(=O)Cc2cc(NS(=O)(=O)c3ccc(F)cc3)ccc2O[C@H]1CN(C)Cc1ccccc1	7	-9	97*	110*	14	0	23
Cc1noc(C)c1S(=O)(=O)Nc1ccc2c(c1)C(=O)N([C@H](C)CO)C[C@H](C)[C@H](CN(C)C(=O)C1CCCCC1)OCCCC[C@@H](C)O2	-40	-3	45	/	/	/	/
O=C(C[C@@H]1C=C[C@@H](NC(=O)c2cccnc2)[C@H](CO)O1)NCc1ccc(Cl)c(Cl)c1	-9	/	-11	/	/	/	/
C[C@H](CO)N1C[C@H](C)[C@H](CN(C)C(=O)Nc2ccccc2)Oc2ccc(NS(=O)(=O)c3ccc(F)cc3)cc2CC1=O	31	2	-5	/	/	/	/
C[C@H](NC(=O)C[C@H]1C[C@@H]2c3cc(NS(C)(=O)=O)ccc3O[C@@H]2[C@@H](CO)O1)c1ccccc1	1	-3	/	/	/	/	/
CCCc1cn(CC[C@H]2CC[C@H](NC(=O)CCN3CCCCC3)[C@H](CO)O2)nn1	-6	0	/	/	/	/	/
C[C@@H]1CCCCO[C@@H](CN(C)C(=O)Nc2cccc3ccccc23)[C@H](C)CN([C@@H](C)CO)C(=O)c2cc(NS(C)(=O)=O)ccc2O1	-37	8	116*	-32	9	-12	-14
COc1ccc2c3c([nH]c2c1)[C@H](CO)N(C(=O)c1ccc(F)cc1)CC31CN(C(=O)Nc2ccc(F)cc2)C1	-34	13	/	/	/	/	/
C[C@@H]1CN([C@H](C)CO)C(=O)c2cc(NC(=O)c3ccncc3)ccc2O[C@@H](C)CCCCO[C@H]1CN(C)Cc1ccccc1	-22	-3	98*	59	-33	-5	1
COc1ccccc1C(=O)Nc1ccc2c(c1)C(=O)N(C)[C@H]1CC[C@H](CC(=O)Nc3cccc(C(C)C)c3)O[C@@H]1CO2	/	-9	?	106*	68	30	23
CNC[C@@H]1Oc2c(NC(=O)C3CC3)cccc2C(=O)N([C@H](C)CO)C[C@H]1C	-43	2	3	/	/	/	/
CCS(=O)(=O)N1CCCCN2[C@@H](CO)[C@@H](c3ccc(C#Cc4ccccc4OC)cc3)[C@@H]2C1	-16	32	-44	/	/	/	/
C[C@@H]1CN([C@@H](C)CO)S(=O)(=O)c2ccc(-c3ccncc3)cc2O[C@H]1CN(C)Cc1ccccc1	-76	-4	?	92	99*	76*	96*
Cc1ccccc1-c1cnc2c(c1)C(=O)N([C@@H](C)CO)C[C@@H](C)[C@@H](CN(C)Cc1ccncc1)O2	-44	1	26	/	/	/	/
CCC(=O)N1CC[C@@H]2[C@H](CO)Nc3ccc(C#Cc4ccc(F)cc4)cc3[C@@H]21	12	-10	106*	105*	74	18	50*
C[C@H](CO)N1C[C@H](C)[C@H](CN(C)Cc2ccc3c(c2)OCO3)Oc2ccc(NC(=O)Nc3ccccc3)cc2CC1=O	19	-12	-22	/	/	/	/
